These results are taken from PubChem BioAssay (NCI).

Values joined by “and” are separate entries in the source; they are usually repeats but may differ in a detail not shown here. Identical values can stand only once. About 83,000 compounds went through this panel and 20% of them were active in at least one assay; those are over-represented in the sample as a whole.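 Testing used 96-well plates and a 48-hour single-concentration exposure. Example: -40 means 40% of the starting cells died.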 Active and inactive are the calls of the source. The calls were made as follows: active = growth percent below 10; inactive = the rest.

Among the test systems are HCT-15 colon; HT29 colon; SNB-75 CNS; SNB-19 CNS; U251 CNS; PC-3 prostate; SK-MEL-5 melanoma; UACC-62 melanoma; LOX IMVI melanoma; SK-MEL-28 melanoma; EKVX NSCLC; SN12C renal; UO-31 renal; TK-10 renal; CAKI-1 renal; A498 renal; HL-60(TB) leukemia; CCRF-CEM leukemia; SK-MEL-2 melanoma; ACHN renal.
Assay in all cases: NCI-60 one-dose screen, 48 h (100 = growth as untreated, 0 = no growth, -100 = all killed)
Holding throughout (conditions): 10 µM unless noted

On to `COc1ccc(CN)cc1OC`, for which the growth with HCT-15 colon is 103% (inactive) and 100% (inactive); in the experiment on HT29 colon, 107% (inactive); with SNB-75 CNS, 113% (inactive) and 93.3% (inactive); with SNB-19 CNS, 104% (inactive) and 103% (inactive); with U251 CNS it was 112% (inactive) and 97.6% (inactive); in the experiment on PC-3 prostate it was 106% (inactive) and 93.5% (inactive). For the same compound, the growth in the experiment on SK-MEL-5 melanoma was 115% (inactive); in the experiment with UACC-62 melanoma it was 111% (inactive) and 100% (inactive); with LOX IMVI melanoma, 98.2% (inactive) and 94.2% (inactive); with SK-MEL-28 melanoma it was 110% (inactive) and 116% (inactive); in the experiment on EKVX NSCLC, 121% (inactive); in the experiment on SN12C renal it was 98.7% (inactive) and 98.1% (inactive). The growth with UO-31 renal was 96.8% (inactive) and 82.6% (inactive); in the experiment with TK-10 renal, 127% (inactive) and 115% (inactive); with CAKI-1 renal it was 101% (inactive); in the experiment with A498 renal, 124% (inactive) and 85% (inactive); with HL-60(TB) leukemia it was 98% (inactive); with CCRF-CEM leukemia it was 116% (inactive) and 97.7% (inactive).
`Oc1ccccc1C=NCCN=Cc1ccccc1O`: the growth with HCT-15 colon is 104% (inactive); with HT29 colon, 108% (inactive); in the experiment with SNB-75 CNS, 97.6% (inactive); in the experiment with SNB-19 CNS it was 98% (inactive); in the experiment on U251 CNS, 91.6% (inactive); in the experiment with PC-3 prostate it was 95.1% (inactive). The growth with SK-MEL-5 melanoma was 99.5% (inactive); in the experiment on UACC-62 melanoma, 98.8% (inactive); in the experiment on LOX IMVI melanoma it was 95.6% (inactive); in the experiment with SK-MEL-28 melanoma, 103% (inactive); in the experiment with SK-MEL-2 melanoma, 106% (inactive); in the experiment on UO-31 renal, 92.3% (inactive). For the same compound, the growth is 104% (inactive) in the experiment on TK-10 renal; 103% (inactive) with ACHN renal; 102% (inactive) in the experiment with CAKI-1 renal; 77.9% (inactive) with A498 renal; 115% (inactive) in the experiment with HL-60(TB) leukemia; 90% (inactive) with CCRF-CEM leukemia.
Regarding `O=NN(c1ccccc1)c1ccccc1`, the growth is 103% (inactive) in the experiment with HCT-15 colon; 119% (inactive) with HT29 colon; 101% (inactive) in the experiment with SNB-75 CNS; 106% (inactive) with SNB-19 CNS; 99.2% (inactive) with U251 CNS; 98% (inactive) in the experiment on PC-3 prostate. Besides, the growth in the experiment with SK-MEL-5 melanoma was 98.6% (inactive); in the experiment on UACC-62 melanoma it was 95.4% (inactive); in the experiment with LOX IMVI melanoma it was 100% (inactive); in the experiment on SK-MEL-28 melanoma it was 114% (inactive); in the experiment on TK-10 renal, 103% (inactive); with ACHN renal it was 118% (inactive). Besides, the growth was 102% (inactive) in the experiment with CAKI-1 renal, 101% (inactive) with A498 renal and 98.9% (inactive) with CCRF-CEM leukemia.
Consider `O=P1(N(CCCl)CCCl)NCCCO1` (configuration not stated), for which the growth with HCT-15 colon is 106% (inactive); in the experiment on HT29 colon it was 102% (inactive); in the experiment with SNB-75 CNS, 102% (inactive); in the experiment with U251 CNS, 96.8% (inactive); in the experiment on PC-3 prostate it was 106% (inactive); in the experiment on SK-MEL-5 melanoma, 103% (inactive). The growth in the experiment on UACC-62 melanoma was 94.4% (inactive); with LOX IMVI melanoma, 104% (inactive); in the experiment with SK-MEL-28 melanoma it was 114% (inactive); in the experiment with SK-MEL-2 melanoma it was 114% (inactive); in the experiment on EKVX NSCLC, 101% (inactive); with SN12C renal, 95.4% (inactive). Besides, the growth was 90.3% (inactive) in the experiment with UO-31 renal; 103% (inactive) in the experiment on ACHN renal; 99.8% (inactive) in the experiment with CAKI-1 renal; 115% (inactive) with A498 renal; 95.6% (inactive) with CCRF-CEM leukemia.
Turning to `CCCCOC(N)=O`, the growth with HCT-15 colon was 101% (inactive); in the experiment with HT29 colon, 107% (inactive); in the experiment with SNB-75 CNS, 88.6% (inactive); in the experiment on SNB-19 CNS, 98% (inactive); in the experiment on U251 CNS it was 106% (inactive); in the experiment on PC-3 prostate it was 108% (inactive). Also, the growth in the experiment with SK-MEL-5 melanoma was 99.6% (inactive); in the experiment with LOX IMVI melanoma it was 104% (inactive); with SK-MEL-28 melanoma, 112% (inactive); with SK-MEL-2 melanoma it was 113% (inactive); in the experiment on SN12C renal, 103% (inactive); in the experiment on UO-31 renal, 89.1% (inactive). For the same compound, the growth in the experiment with ACHN renal is 111% (inactive); with CAKI-1 renal, 103% (inactive); with A498 renal, 125% (inactive); with CCRF-CEM leukemia, 102% (inactive).
On to `CN1CCc2cc3c(cc2C1O)OCO3` (configuration not stated), for which the growth was 98.9% (inactive) and 94% (inactive) in the experiment with HCT-15 colon; 96.1% (inactive) and 108% (inactive) in the experiment with HT29 colon; 81.1% (inactive) and 104% (inactive) in the experiment on SNB-75 CNS; 90.6% (inactive) and 103% (inactive) in the experiment on U251 CNS; 77% (inactive) and 89.3% (inactive) in the experiment with PC-3 prostate; -13.9% (active) and 105% (inactive) in the experiment with SK-MEL-5 melanoma. The growth was 34.2% (inactive) and 94.5% (inactive) in the experiment with UACC-62 melanoma; 71.4% (inactive) and 102% (inactive) with LOX IMVI melanoma; 94.7% (inactive) and 115% (inactive) with SK-MEL-28 melanoma; 76.1% (inactive) and 108% (inactive) in the experiment with SK-MEL-2 melanoma; 107% (inactive) and 92.8% (inactive) in the experiment with EKVX NSCLC; 112% (inactive) and 99.6% (inactive) in the experiment on SN12C renal. Also, the growth is 101% (inactive) and 82.7% (inactive) in the experiment on UO-31 renal; 112% (inactive) and 111% (inactive) in the experiment on TK-10 renal; 100% (inactive) and 101% (inactive) in the experiment on ACHN renal; 87.5% (inactive) and 95.4% (inactive) in the experiment with CAKI-1 renal; 99.7% (inactive) in the experiment on HL-60(TB) leukemia; 86.8% (inactive) and 103% (inactive) with CCRF-CEM leukemia.
In the case of `CCCn1cc2c3c(cccc31)[C@H]1C[C@@H](C)CN(C)[C@@H]1C2`, the growth is 84.1% (inactive) in the experiment with HCT-15 colon; 45% (inactive) with HT29 colon; 58.2% (inactive) in the experiment with SNB-75 CNS; 86.7% (inactive) in the experiment with U251 CNS; 72.3% (inactive) in the experiment with PC-3 prostate; 113% (inactive) in the experiment on SK-MEL-5 melanoma. In addition, the growth in the experiment with UACC-62 melanoma is 93.2% (inactive); in the experiment on LOX IMVI melanoma, 88.5% (inactive); in the experiment with SK-MEL-28 melanoma, 97.7% (inactive); in the experiment on SK-MEL-2 melanoma, 134% (inactive); in the experiment with EKVX NSCLC, 94.9% (inactive); in the experiment on SN12C renal, 81.6% (inactive). In addition, the growth in the experiment with UO-31 renal is 36.1% (inactive); in the experiment on TK-10 renal, 96.8% (inactive); in the experiment with ACHN renal it was 94.6% (inactive); in the experiment on CAKI-1 renal it was 83.8% (inactive); in the experiment on CCRF-CEM leukemia, 86.9% (inactive).
Regarding `CC1=C([Te]c2ccccc2)C(=O)c2ccccc2C1=O`, the growth was -43.6% (active) in the experiment with HCT-15 colon; -22.7% (active) with HT29 colon; -25.6% (active) with SNB-75 CNS; -30.1% (active) in the experiment with U251 CNS; -30.8% (active) in the experiment with PC-3 prostate; -95% (active) in the experiment on SK-MEL-5 melanoma. In addition, the growth was -24.9% (active) in the experiment on UACC-62 melanoma; -41.7% (active) in the experiment on LOX IMVI melanoma; -64.4% (active) in the experiment with SK-MEL-28 melanoma; 9.62% (active) in the experiment with SK-MEL-2 melanoma; -38.6% (active) in the experiment on EKVX NSCLC; 5.18% (active) in the experiment on SN12C renal. In addition, the growth in the experiment with UO-31 renal is -33.4% (active); in the experiment with TK-10 renal it was -33% (active); with ACHN renal, -86.6% (active); in the experiment with CAKI-1 renal, -46.5% (active); in the experiment on A498 renal, -66% (active); in the experiment on CCRF-CEM leukemia, -44.9% (active).
